This is part of a sample that, as a whole, favours compounds with a hit. Of some 83,000 tested, about 20% had one in any assay.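 The endpoint reported here, percent growth, reads 100 for growth as untreated, 0 for no net growth and -100 for all cells dead.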 Values without a mark were called inactive. Active and inactive are the calls of the source. How the source made its calls: active means growth percent below 10; inactive means the rest.

Among the test systems are NCI-H23 lung; NCI-H226 lung; NCI-H322M lung; HOP-62 NSCLC; NCI-H460 lung; HOP-92 NSCLC; NCI-H522 lung; A549/ATCC NSCLC; 786-0 renal; COLO 205 colon; DU-145 prostate; K-562 leukemia; MALME-3M melanoma; MDA-MB-231 breast; RXF 393 renal; SF-268 CNS; SF-295 CNS; SF-539 CNS; UACC-257 melanoma; M14 melanoma.
Common to all, as to assay: NCI-60 one-dose screen, 48 h (100 = growth as untreated, 0 = no growth, -100 = all killed)
What all share (settings): 10 µM unless noted

On to `C=C1C(=O)O[C@H]2[C@H]1CC/C(CNC(=O)Cc1c[nH]c3ccccc13)=C\CC[C@@]1(C)O[C@@H]21`, for which the growth in the test with NCI-H23 lung was 30%; in the test with NCI-H226 lung, -45.8% (active); in the test with NCI-H322M lung it was 82.2%; in the test with HOP-62 NSCLC, 53.8%; in the test on NCI-H460 lung, 29.6%; in the test with HOP-92 NSCLC it was 45.1%. In addition, the growth is -79.4% (active) with NCI-H522 lung; 62% in the test with A549/ATCC NSCLC; -36.4% (active) in the test on 786-0 renal; -74.9% (active) with COLO 205 colon; 26.5% with DU-145 prostate; -12.2% (active) with K-562 leukemia. Also, the growth with MALME-3M melanoma is 14.2%; with MDA-MB-231 breast it was 16.1%; in the test with RXF 393 renal, -72.3% (active); with SF-268 CNS, 51.2%; in the test on SF-295 CNS it was 69.9%; in the test with SF-539 CNS it was -27.1% (active). Further, the growth was 5.96% (active) in the test on UACC-257 melanoma and 3.28% (active) in the test with M14 melanoma.
Consider `Cc1nc2sc(C(=O)Nc3ccccn3)c(N)c2cc1C(C)O` (stereo not given), for which the growth with NCI-H23 lung was 84.3%; in the test with NCI-H226 lung, 85.8%; with NCI-H322M lung it was 83.1%; in the test with HOP-62 NSCLC, 63.9%; in the test with NCI-H460 lung it was 80.2%; in the test on HOP-92 NSCLC, 74.3%. The growth is 59.9% in the test with NCI-H522 lung; 82% in the test with A549/ATCC NSCLC; 82.1% with 786-0 renal; 75.1% with COLO 205 colon; 103% with DU-145 prostate; 31.1% with K-562 leukemia. The growth is 97.9% with MALME-3M melanoma; 59.1% with MDA-MB-231 breast; 71.2% with RXF 393 renal; 83.6% with SF-268 CNS; 65.1% in the test on SF-295 CNS; 59.8% in the test on SF-539 CNS. In addition, the growth in the test with UACC-257 melanoma is 81.6%; in the test on M14 melanoma, 49.3%.
Regarding `O=C(Cc1ccc(/C=C/C(=O)c2ncc[nH]2)cc1)Nc1cc(F)c(F)c(F)c1`, the growth in the test with NCI-H23 lung was 32.2%; with NCI-H226 lung, 95.2%; with NCI-H322M lung, 72.8%; in the test with HOP-62 NSCLC it was 90.6%; with NCI-H460 lung it was 28.2%; with HOP-92 NSCLC it was 116%. Besides, the growth in the test with NCI-H522 lung was 49.1%; in the test on A549/ATCC NSCLC it was 70.6%; with 786-0 renal it was 8.88% (active); in the test with COLO 205 colon it was 64.9%; in the test on DU-145 prostate, 18.7%; with K-562 leukemia, 18.3%. For the same molecule, the growth in the test on MALME-3M melanoma was 93.7%; with MDA-MB-231 breast it was 41.4%; in the test with RXF 393 renal, 13.1%; in the test with SF-268 CNS, 58.3%; in the test with SF-295 CNS it was 77.3%; in the test with SF-539 CNS, 5.66% (active). The growth with UACC-257 melanoma was 99.9%; in the test with M14 melanoma, 85.2%.
In the case of `CCOC(=O)CC[C@H](NC(=O)c1ccc(N(C)Cc2cnc3nc(N)nc(N)c3n2)c2ccccc12)C(=O)OCC`, the growth is 25.5% in the test with NCI-H23 lung; 72.6% in the test with NCI-H226 lung; 46.3% in the test with NCI-H322M lung; 29.4% in the test with HOP-62 NSCLC; 13.8% in the test on NCI-H460 lung; 51.7% in the test with HOP-92 NSCLC. Moreover, the growth is 22.4% with NCI-H522 lung; 9.28% (active) with A549/ATCC NSCLC; 27.5% in the test on 786-0 renal; 36.9% with COLO 205 colon; 28.3% with DU-145 prostate; 18.8% with K-562 leukemia. The growth is 62.1% in the test on MALME-3M melanoma; 59.4% in the test with MDA-MB-231 breast; 48.7% in the test on RXF 393 renal; 32.9% with SF-268 CNS; 24.3% with SF-295 CNS; 26.1% with SF-539 CNS. Further, the growth with UACC-257 melanoma was 25.3%; in the test on M14 melanoma, 23%.
For the molecule `CCN(CC)CCOc1ccc2ccc(=O)oc2c1`, the growth with NCI-H23 lung was 106%; with NCI-H226 lung, 106%; in the test with NCI-H322M lung, 88.2%; in the test with HOP-62 NSCLC, 100%; with NCI-H460 lung, 110%; in the test on HOP-92 NSCLC it was -15.1% (active). The growth is 89.6% in the test on NCI-H522 lung; 99.7% with A549/ATCC NSCLC; 101% with 786-0 renal; 102% in the test with COLO 205 colon; 121% in the test with DU-145 prostate; 2.68% (active) with K-562 leukemia. Further, the growth with MALME-3M melanoma was 105%; in the test with MDA-MB-231 breast it was 99.5%; in the test with RXF 393 renal it was 103%; in the test on SF-268 CNS it was 109%; in the test on SF-295 CNS it was 94.3%; with SF-539 CNS, 101%. Besides, the results for the growth with UACC-257 melanoma and in the test on M14 melanoma were 93% and 94.8%, respectively.
Consider `COc1ccc(Cl)cc1Nc1nc(C(F)(F)F)ccc1C(=O)N/N=C/c1ccc([N+](=O)[O-])cc1`, for which the growth in the test with NCI-H23 lung is 18%; in the test on NCI-H226 lung, 13.6%; in the test on NCI-H322M lung, -1.09% (active); in the test with HOP-62 NSCLC, 11.4%; in the test on NCI-H460 lung, 0.872% (active); with HOP-92 NSCLC, -47.7% (active). Moreover, the growth in the test with NCI-H522 lung is -8.55% (active); in the test with A549/ATCC NSCLC, 6.02% (active); in the test with 786-0 renal, 8.42% (active); with COLO 205 colon, 9.91% (active); in the test with DU-145 prostate it was 12.8%; in the test with K-562 leukemia, 2.07% (active). Also, the growth in the test on MALME-3M melanoma was 11.5%; in the test on MDA-MB-231 breast, -14.9% (active); in the test with RXF 393 renal, 13%; with SF-268 CNS, 15.3%; in the test with SF-295 CNS, -52% (active); in the test with SF-539 CNS, 10.8%. The growth was -3.41% (active) with UACC-257 melanoma and 36.2% with M14 melanoma.
For the molecule `O=C(Nc1ccc(Oc2cccc(Cl)c2)c(Cl)c1)c1cccnn1`, the growth with NCI-H23 lung is 84.1%; in the test on NCI-H226 lung it was 78.8%; with NCI-H322M lung, 93.9%; with HOP-62 NSCLC, 101%; in the test with NCI-H460 lung, 99.8%; with HOP-92 NSCLC it was 84.4%. In addition, the growth was 73.6% in the test with NCI-H522 lung; 75.3% in the test with A549/ATCC NSCLC; 77.4% in the test on 786-0 renal; 106% with COLO 205 colon; 86.3% in the test on DU-145 prostate; 77% in the test with K-562 leukemia. In addition, the growth was 104% in the test on MALME-3M melanoma; 95.5% in the test on MDA-MB-231 breast; 90.3% with RXF 393 renal; 83.9% with SF-268 CNS; 82.2% with SF-295 CNS; 95.3% with SF-539 CNS. For the same molecule, the growth was 104% with UACC-257 melanoma and 92.8% with M14 melanoma.
As to `CC(C)Cc1nc(Nc2ccccc2)[nH]c(=O)c1C#N`, the growth in the test on NCI-H23 lung was 33.8%; in the test with NCI-H226 lung it was 58.1%; with NCI-H322M lung, 61%; in the test on HOP-62 NSCLC, 82.7%; in the test on NCI-H460 lung, 59.8%; with HOP-92 NSCLC it was -14% (active). Besides, the growth in the test with NCI-H522 lung was 17.3%; in the test on A549/ATCC NSCLC, 57.3%; in the test on 786-0 renal it was 72.6%; in the test on COLO 205 colon, 49.7%; in the test on DU-145 prostate, 70.8%; in the test with K-562 leukemia it was 48.8%. Also, the growth with MALME-3M melanoma was 72.6%; in the test with MDA-MB-231 breast it was 47.9%; with RXF 393 renal, 67.4%; with SF-268 CNS, 63.3%; in the test with SF-295 CNS, 58.7%; in the test with SF-539 CNS, 50.7%. The growth is 81.2% in the test with UACC-257 melanoma and 53.2% in the test on M14 melanoma.

Values taken from PubChem BioAssay (NCI).
